Results filed as inconclusive are left out. Calls of active or inactive are those of the source. Unless noted, the call rests on the fitted dose curve; in most records, active means well fitted inhibition curve with a large enough effect; inconclusive means small, poorly fitted or top-dose-only effect; inactive means flat fitted curve, though single readings scatter.
What was measured:
[1] = qHTS drug screen for cell cycle checkpoint inhibitors in PARPi-resistant BRCA-mutant ovarian cancer cell lines. (AID 1963452; calls by dose curve); conditions: PEO1/OlaR viability, CellTiter-Glo luminescence, 96 h, stronger effect = lower value
Method in brief: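 PEO1, PEO4 and PEO1/OlaR ovarian cancer cells, 600 per well, exposed 96 h at 37C to a dilution series. Viability read by CellTiter-Glo luminescence, normalized to DMSO and empty wells; activity summarized as Z-AUC.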

[2] = qHTS profiling for inhibitors of Plasmodium falciparum proliferation (AID 504749); further: potency means the concentration at half of the fitted maximal effect; nearly all actives have a fitted effect of over 60% in size; conditions: P. falciparum in erythrocytes, SYBR Green DNA, 72 h
Method in brief: (§1)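 Fluorescence of SYBR Green-bound parasite DNA, read at 485/535 nm, served as the growth measure. Infected erythrocytes were cultured with compound 72 h; artemisinin (0.29 uM) and DMSO wells defined the normalization range.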

[3] = test system: 3D7; assay: as above; conditions: P. falciparum in erythrocytes, SYBR Green DNA, 72 h; series mostly up to 28.7 µM
Method in brief: as §1

[4] = test system: 7G8; assay: as above; conditions: P. falciparum in erythrocytes, SYBR Green DNA, 72 h; series mostly up to 28.7 µM
Method in brief: as §1

[5] = test system: AA1029; assay: as above; conditions: P. falciparum in erythrocytes, SYBR Green DNA, 72 h; series mostly up to 28.7 µM
Method in brief: as §1

[6] = test system: AS120; assay: as above; conditions: P. falciparum in erythrocytes, SYBR Green DNA, 72 h; series mostly up to 28.7 µM
Method in brief: as §1

[7] = test system: ATS189; assay: as above; conditions: P. falciparum in erythrocytes, SYBR Green DNA, 72 h; series mostly up to 28.7 µM
Method in brief: as §1

[8] = test system: ATS95; assay: as above; conditions: P. falciparum in erythrocytes, SYBR Green DNA, 72 h
Method in brief: as §1

[9] = test system: C2A; assay: as above; conditions: P. falciparum in erythrocytes, SYBR Green DNA, 72 h; series mostly up to 28.7 µM
Method in brief: as §1

[10] = test system: CP185; assay: as above; conditions: P. falciparum in erythrocytes, SYBR Green DNA, 72 h; series mostly up to 28.7 µM
Method in brief: as §1

[11] = test system: CP191; assay: as above; conditions: P. falciparum in erythrocytes, SYBR Green DNA, 72 h; series mostly up to 28.7 µM
Method in brief: as §1

[12] = test system: CP192; assay: as above; conditions: P. falciparum in erythrocytes, SYBR Green DNA, 72 h; series mostly up to 28.7 µM
Method in brief: as §1

[13] = test system: CP194; assay: as above; conditions: P. falciparum in erythrocytes, SYBR Green DNA, 72 h; series mostly up to 28.7 µM
Method in brief: as §1

[14] = test system: CP201; assay: as above; conditions: P. falciparum in erythrocytes, SYBR Green DNA, 72 h; series mostly up to 28.7 µM
Method in brief: as §1

[15] = test system: CP203; assay: as above; conditions: P. falciparum in erythrocytes, SYBR Green DNA, 72 h; series mostly up to 28.7 µM
Method in brief: as §1

[16] = test system: CP211; assay: as above; conditions: P. falciparum in erythrocytes, SYBR Green DNA, 72 h; series mostly up to 28.7 µM
Method in brief: as §1

[17] = test system: CP215; assay: as above; conditions: P. falciparum in erythrocytes, SYBR Green DNA, 72 h
Method in brief: as §1

[18] = test system: CP217; assay: as above; conditions: P. falciparum in erythrocytes, SYBR Green DNA, 72 h; series mostly up to 28.7 µM
Method in brief: as §1

[19] = test system: CP237; assay: as above; conditions: P. falciparum in erythrocytes, SYBR Green DNA, 72 h
Method in brief: as §1

[20] = test system: CP238; assay: as above; conditions: P. falciparum in erythrocytes, SYBR Green DNA, 72 h; series mostly up to 28.7 µM
Method in brief: as §1

[21] = measured here: PEO1 parental Z-AUC

C=CCNC1=C2C[C@@H](C)C[C@H](OC)[C@H](O)[C@@H](C)/C=C(\C)[C@H](OC(N)=O)[C@@H](OC)/C=C\C=C(/C)C(=O)NC(=CC1=O)C2=O
Z-AUC [1]: -0.418 (inactive) | Z-AUC [1, 21]: -0.98 | Z-AUC ([1]; measured here: PEO4 Z-AUC): -0.867 | Potency ([2]; parasite line A): 1410 nM (active) | Potency ([2]; parasite line B): 2240 nM (active) | Potency [3]: 2240 nM (active) | Potency [4]: 447 nM (active) | Potency [5]: 1410 nM (active) | Potency [6]: 1410 nM (active) | Potency [7]: 2240 nM (active) | Potency [8]: 2000 nM (active) | Potency [9]: 2000 nM (active) | Potency [10]: 2510 nM (active) | Potency [11]: 2000 nM (active) | Potency [12]: 4260 nM (active) | Potency [13]: 4260 nM (active) | Potency [14]: 6750 nM (active) | Potency [15]: 3790 nM (active) | Potency [16]: 3790 nM (active) | Potency [17]: 4780 nM (active) | Potency [18]: 2000 nM (active) | Potency [19]: 1260 nM (active) | Potency [20]: 1580 nM (active)

Cc1[nH]c(/C=C2\C(=O)Nc3ccc(F)cc32)c(C)c1C(=O)NCCN1CCCC1
Z-AUC [1]: 0.66 (inactive) | Z-AUC [1, 21]: 0.734 | Z-AUC ([1]; measured here: PEO4 Z-AUC): 0.596

CN[C@H]1CC[C@@H](c2ccc(Cl)c(Cl)c2)c2ccccc21
Z-AUC [1]: 0.0758 (inactive) | Z-AUC [1, 21]: 0.141 | Z-AUC ([1]; measured here: PEO4 Z-AUC): -0.265

Cc1ccc(C(=O)Nc2ccc(CN3CCN(C)CC3)c(C(F)(F)F)c2)cc1C#Cc1cnc2[nH]ncc2c1
Z-AUC [1]: -1.39 (inactive) | Z-AUC [1, 21]: -0.429 | Z-AUC ([1]; measured here: PEO4 Z-AUC): -0.168

Cc1cc(N2CCOCC2)ccc1Nc1nc(NC2CCCCC2)c2[nH]cnc2n1
Z-AUC [1]: -0.0672 (inactive) | Z-AUC [1, 21]: -0.748 | Z-AUC ([1]; measured here: PEO4 Z-AUC): -0.826

Reference: PubChem BioAssay (NCATS)
